# Values joined by “and” are separate entries in the source; they are usually repeats but may differ in a detail not shown here. Equal entries are not always repeated. Inconclusive results are not listed. The source holds several records for some structures; these can differ, active in one and inactive in another. Active and inactive are the calls of the source. The calls were made as follows, unless noted: active = hit-call score of the fitted dose curve at least 0.9, where 1 is the maximum; inactive = score below 0.9.
# Experiments:
# [1] = molecular target: Paired box protein Pax-6 (Homo sapiens) (UniProt P26367); experiment: ATG_Pax6_CIS: Attagene CIS-FACTORIAL HepG2 Assay for human Paired Box 6 (PAX6) (AID 2282956); details: HepG2 CIS-FACTORIAL PAX6 reporter transcription, RNA readout; actives raise or lower the signal
# In short: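 Read-out is reporter transcript level, measured by RT-PCR with fluorescent primer extension and capillary electrophoresis after 24 h dosing of transfected HepG2 cells. Activity in either direction fitted relative to DMSO control.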
# [2] = ATG_PPRE_CIS: Attagene CIS-FACTORIAL HepG2 Assay for human Peroxisome Proliferator-activated Response Element (PPRE) (AID 2282958); details: HepG2 PPRE cis-element reporter, Attagene transcription factor profiling; actives raise or lower the signal
# In short: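 Transcript-level reporter induction in transfected HepG2 cells after 24 h chemical exposure, quantified by fluorescence from RT-PCR products separated by capillary electrophoresis.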
# [3] = ATG_RORE_CIS: Attagene CIS-FACTORIAL HepG2 Assay for human RAR-related Orphan Receptor Element (RORE) (AID 2282959); details: HepG2 Attagene cis-factorial RORE reporter, mRNA; actives raise or lower the signal
# In short: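 Multiplexed reporter assay measuring mRNA induction from a cis promoter element in transiently transfected HepG2 cells after 24 h treatment. Detection via RT-PCR and capillary electrophoresis fluorescence; DMSO serves as baseline.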
# [4] = ATG_Sox_CIS: Attagene CIS-FACTORIAL HepG2 Assay for human SRY-box transcription factor (SOX) (AID 2282960); details: HepG2 Attagene cis-factorial SOX reporter, mRNA; actives raise or lower the signal
# In short: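 Cells were transfected with reporter constructs under cis-regulatory promoters, then exposed to chemicals for 24 h. Reporter transcripts were quantified by fluorescence after RT-PCR and capillary electrophoresis; activity was fitted in both directions against DMSO.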
# [5] = molecular target: Transcription factor Sp1 (Homo sapiens) (UniProt P08047); experiment: ATG_Sp1_CIS: Attagene CIS-FACTORIAL HepG2 Assay for human Specificity Protein 1 (Sp1) (AID 2282961); details: HepG2 Sp1 cis-reporter transcription, actives raise or lower the signal
# In short: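 Measures mRNA induction of an Sp1-linked reporter in HepG2 cells 24 h post-dosing. Multiplexed reporters read by RT-PCR and capillary electrophoresis; DMSO serves as negative control and baseline.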
# [6] = ATG_SREBP_CIS: Attagene CIS-FACTORIAL HepG2 Assay for human Sterol Regulatory Element Binding (SREBP) (AID 2282962); details: HepG2 Attagene cis-factorial SREBP reporter, mRNA; actives raise or lower the signal
# In short: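 Endogenous SREBP activity read as cis-element-driven reporter transcript in transiently transfected HepG2, 24 h post-dosing; quantified via RT-PCR plus capillary electrophoresis of fluorescent fragments. Gain or loss of signal fitted relative to DMSO baseline.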
# [7] = molecular target: Signal transducer and activator of transcription 3 (Homo sapiens) (UniProt P40763); experiment: ATG_STAT3_CIS: Attagene CIS-FACTORIAL HepG2 Assay for human Signal Transducer and Activator of Transcription 3 (STAT3) (AID 2282963); details: HepG2, Attagene cis-factorial STAT3 reporter transcription; actives raise or lower the signal
# In short: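 Uses human liver HepG2 transiently carrying cis-regulated reporter transcription units. Following 24 h dosing, reporter mRNA induction was detected by RT-PCR and capillary electrophoresis, analysed bidirectionally versus DMSO.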
# [8] = ATG_TA_CIS: Attagene CIS-FACTORIAL HepG2 Assay for human TA Basal Promoter (AID 2282964); details: HepG2 Attagene CIS-factorial TA basal promoter reporter; actives raise or lower the signal
# In short: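 HepG2 cells transiently transfected with multiplexed cis-promoter reporter units, dosed 24 h. Reporter mRNA measured by RT-PCR, 6-FAM labelling, HpaI digestion and capillary electrophoresis; bidirectional fit versus DMSO baseline, serving as background control.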
# [9] = ATG_TCF_b_cat_CIS: Attagene CIS-FACTORIAL HepG2 Assay for human T-Cell-Factor with beta-catenin (TCF/b-cat) (AID 2282965); details: HepG2 TCF/beta-catenin cis-reporter transcription, actives raise or lower the signal
# In short: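 Using capillary electrophoresis as the read-out, labelled reporter cDNA fragments from transiently transfected HepG2 were sized and quantified. Exposure lasted 24 hours; activity in either direction was referenced to DMSO.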
# [10] = ATG_TAL_CIS: Attagene CIS-FACTORIAL HepG2 Assay for human TAL Basal Promoter (AID 2282966); details: HepG2 Attagene cis-factorial TAL promoter reporter; actives raise or lower the signal;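 also: background control endpoint measuring basal TAL promoter reporter mRNA not a specific factor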
# In short: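 Basal-promoter background-control endpoint from a multiplexed HepG2 reporter panel. Cells were exposed 24 h, then reporter mRNA was read by RT-PCR/CE fluorescence and fitted in both directions relative to DMSO.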
# [11] = ATG_TGFb_CIS: Attagene CIS-FACTORIAL HepG2 Assay for human Transforming Growth Factor (TGF) (AID 2282967); details: HepG2 Attagene CIS TGFb reporter, mRNA transcription; actives raise or lower the signal
# In short: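 HepG2 cells transiently transfected with cis-promoter-driven multiplexed reporter units; 24 h compound exposure. Reporter mRNA measured by RT-PCR, 6-FAM labeling, HpaI digestion and capillary electrophoresis; bidirectional fit versus DMSO baseline.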
# [12] = molecular target: X-box-binding protein 1 (Homo sapiens) (UniProt P17861); experiment: ATG_Xbp1_CIS: Attagene CIS-FACTORIAL HepG2 Assay for human X-box Binding Protein 1 (XBP1) (AID 2282972); details: HepG2 XBP1 cis-element reporter, Attagene multiplex; actives raise or lower the signal
# In short: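 Reporter transcripts were quantified by RT-PCR with fluorescent primer extension and capillary electrophoresis after 24 h chemical exposure. Cells: transiently transfected HepG2 carrying cis-regulated reporter constructs; data fitted bidirectionally relative to DMSO.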
# [13] = ATG_M_19_TRANS: Attagene TRANS-FACTORIAL HepG2 Assay for M19 Transcription Factor (Internal Marker) (AID 2282974; active = hit-call score of the fitted dose curve at least 0.9, where 1 is the maximum); details: HepG2 Attagene TRANS-FACTORIAL M19 internal marker reporter
# In short: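 After transfection of HepG2 with GAL4-UAS-driven reporter constructs, cells are dosed for 24 h. Total RNA is reverse-transcribed, reporter sequences PCR-amplified and labelled, then HpaI-digested and sized by capillary electrophoresis.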
# [14] = ATG_GAL4_TRANS: Attagene TRANS-FACTORIAL HepG2 Assay for GAL4 (Internal Marker) (AID 2282976; active = hit-call score of the fitted dose curve at least 0.9, where 1 is the maximum); details: HepG2 Attagene TRANS GAL4 internal marker reporter
# In short: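 Background-control readout: GAL4-UAS reporter transcript in transiently transfected HepG2 cells after 24 h compound exposure. Measured by RT-PCR, 6-FAM primer extension, HpaI digest and capillary electrophoresis; gain-of-signal fit versus DMSO.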
# [15] = ATG_PXRE_CIS: Attagene CIS-FACTORIAL HepG2 Assay for human Pregnane X Receptor Element (PXRE) (AID 2282957); details: HepG2 Attagene CIS-FACTORIAL PXRE reporter, mRNA; actives raise or lower the signal
# In short: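 After a 24 h chemical incubation, total RNA from transfected HepG2 cells was reverse-transcribed and reporter cDNA amplified, FAM-labeled, HpaI-digested and sized by capillary electrophoresis. DMSO served as baseline for bidirectional curve fitting.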
# [16] = ATG_VDRE_CIS: Attagene CIS-FACTORIAL HepG2 Assay for human Vitamin D Receptor Element (VDRE) (AID 2282968); details: HepG2 VDRE cis-reporter transcription, actives raise or lower the signal
# In short: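 Transfected HepG2 reporter cells, chemical treatment 24 h. RNA isolated, cDNA amplified with reporter-specific primers, products analysed by capillary electrophoresis. Endpoint fitted in both directions versus DMSO.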
# [17] = molecular target: Estrogen receptor (Homo sapiens) (UniProt P03372); experiment: ATG_ERa_TRANS: Attagene TRANS-FACTORIAL HepG2 Assay for human Estrogen Receptor alpha (ERa) (AID 2282970; active = hit-call score of the fitted dose curve at least 0.9, where 1 is the maximum); details: HepG2 Attagene TRANS ERa GAL4 reporter, mRNA
# In short: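 Gal4-fusion ERa transactivation, measured as reporter transcript level in transiently transfected HepG2 cells. Exposure 24 h; RT-PCR plus capillary electrophoresis with fluorescence detection.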
# [18] = molecular target: Steroid hormone receptor ERR1 (Homo sapiens) (UniProt P11474); experiment: ATG_ERRa_TRANS: Attagene TRANS-FACTORIAL HepG2 Assay for human Estrogen-Related Receptor alpha (ERRa) (AID 2282971; active = hit-call score of the fitted dose curve at least 0.9, where 1 is the maximum); details: HepG2 Attagene TRANS reporter, ERRa transactivation
# In short: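 HepG2 cells transiently transfected with GAL4-UAS reporter units and chimeric NR-Gal4 constructs; after 24 hour compound incubation, reporter mRNA quantified by RT-PCR, fluorescent labelling and capillary electrophoresis, gain of signal versus DMSO.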
# Sequence of Transcription factor Sp1 (Homo sapiens) (P08047 whole entry, looked up): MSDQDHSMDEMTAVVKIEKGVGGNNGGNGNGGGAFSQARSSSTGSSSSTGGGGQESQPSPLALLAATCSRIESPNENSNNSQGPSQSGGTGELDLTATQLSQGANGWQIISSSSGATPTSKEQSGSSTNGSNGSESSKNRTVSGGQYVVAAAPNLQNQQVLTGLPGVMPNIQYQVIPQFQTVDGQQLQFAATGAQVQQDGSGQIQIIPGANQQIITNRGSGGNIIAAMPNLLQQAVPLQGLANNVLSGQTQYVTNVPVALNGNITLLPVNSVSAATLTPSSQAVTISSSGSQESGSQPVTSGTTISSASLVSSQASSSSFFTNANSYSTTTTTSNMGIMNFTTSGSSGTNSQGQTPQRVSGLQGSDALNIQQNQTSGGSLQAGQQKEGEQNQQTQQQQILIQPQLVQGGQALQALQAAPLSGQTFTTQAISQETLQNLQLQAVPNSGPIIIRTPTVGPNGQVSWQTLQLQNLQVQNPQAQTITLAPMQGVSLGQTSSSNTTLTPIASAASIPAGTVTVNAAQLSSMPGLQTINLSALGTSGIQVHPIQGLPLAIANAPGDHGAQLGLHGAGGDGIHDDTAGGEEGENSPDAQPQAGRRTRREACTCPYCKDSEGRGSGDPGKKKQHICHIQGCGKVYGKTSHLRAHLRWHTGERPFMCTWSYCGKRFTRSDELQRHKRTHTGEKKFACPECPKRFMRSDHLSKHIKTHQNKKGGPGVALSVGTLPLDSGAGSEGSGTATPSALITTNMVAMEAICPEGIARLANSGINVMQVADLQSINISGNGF
# Sequence of Estrogen receptor (Homo sapiens) (P03372 whole entry, looked up, the tested form may be a part): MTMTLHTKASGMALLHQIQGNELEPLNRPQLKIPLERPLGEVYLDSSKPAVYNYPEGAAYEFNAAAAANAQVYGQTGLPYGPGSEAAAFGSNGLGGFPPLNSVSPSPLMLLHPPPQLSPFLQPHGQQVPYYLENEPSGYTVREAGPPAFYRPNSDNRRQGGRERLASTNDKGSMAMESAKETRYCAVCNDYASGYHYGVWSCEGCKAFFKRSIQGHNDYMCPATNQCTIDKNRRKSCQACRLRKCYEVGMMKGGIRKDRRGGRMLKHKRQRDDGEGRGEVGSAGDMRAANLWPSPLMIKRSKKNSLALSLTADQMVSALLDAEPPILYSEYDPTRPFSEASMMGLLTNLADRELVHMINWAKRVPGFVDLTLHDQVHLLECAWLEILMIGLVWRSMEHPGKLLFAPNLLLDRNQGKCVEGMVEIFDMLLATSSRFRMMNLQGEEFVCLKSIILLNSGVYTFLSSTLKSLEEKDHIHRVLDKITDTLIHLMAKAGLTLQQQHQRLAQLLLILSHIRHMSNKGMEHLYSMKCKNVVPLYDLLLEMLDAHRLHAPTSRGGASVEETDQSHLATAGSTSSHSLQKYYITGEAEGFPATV
# Sequence of Paired box protein Pax-6 (Homo sapiens) (P26367 whole entry, looked up): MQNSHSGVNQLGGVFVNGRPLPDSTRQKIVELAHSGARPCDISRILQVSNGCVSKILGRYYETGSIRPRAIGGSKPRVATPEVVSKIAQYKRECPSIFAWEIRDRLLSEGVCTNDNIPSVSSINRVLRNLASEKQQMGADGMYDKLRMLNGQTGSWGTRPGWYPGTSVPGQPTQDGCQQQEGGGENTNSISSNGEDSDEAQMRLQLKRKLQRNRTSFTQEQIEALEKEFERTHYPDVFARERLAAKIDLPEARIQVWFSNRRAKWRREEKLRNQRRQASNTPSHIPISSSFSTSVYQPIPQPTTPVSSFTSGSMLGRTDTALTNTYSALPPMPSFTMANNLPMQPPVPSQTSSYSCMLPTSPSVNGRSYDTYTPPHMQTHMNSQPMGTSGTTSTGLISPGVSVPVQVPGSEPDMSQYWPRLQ
# Sequence of Signal transducer and activator of transcription 3 (Homo sapiens) (P40763 whole entry, looked up): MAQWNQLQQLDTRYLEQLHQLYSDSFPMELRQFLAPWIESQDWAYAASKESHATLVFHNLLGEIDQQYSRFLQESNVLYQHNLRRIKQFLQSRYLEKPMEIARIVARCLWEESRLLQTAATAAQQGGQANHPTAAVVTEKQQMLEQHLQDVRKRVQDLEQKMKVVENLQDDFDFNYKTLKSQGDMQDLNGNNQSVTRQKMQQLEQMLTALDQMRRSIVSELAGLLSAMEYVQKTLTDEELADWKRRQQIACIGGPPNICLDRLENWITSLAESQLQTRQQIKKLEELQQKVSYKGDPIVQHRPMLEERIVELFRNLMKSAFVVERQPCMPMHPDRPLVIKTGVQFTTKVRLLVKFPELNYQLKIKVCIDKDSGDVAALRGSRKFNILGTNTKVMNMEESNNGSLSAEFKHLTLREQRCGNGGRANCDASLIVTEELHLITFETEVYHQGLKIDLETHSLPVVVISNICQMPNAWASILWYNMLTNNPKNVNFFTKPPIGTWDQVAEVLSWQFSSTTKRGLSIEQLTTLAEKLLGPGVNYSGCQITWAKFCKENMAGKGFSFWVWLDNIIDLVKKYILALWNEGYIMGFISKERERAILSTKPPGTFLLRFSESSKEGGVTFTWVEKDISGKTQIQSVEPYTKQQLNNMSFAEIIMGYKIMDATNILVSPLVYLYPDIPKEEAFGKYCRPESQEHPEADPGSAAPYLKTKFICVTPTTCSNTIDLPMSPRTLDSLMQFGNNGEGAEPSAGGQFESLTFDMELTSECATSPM
# Sequence of X-box-binding protein 1 (Homo sapiens) (P17861 whole entry, looked up): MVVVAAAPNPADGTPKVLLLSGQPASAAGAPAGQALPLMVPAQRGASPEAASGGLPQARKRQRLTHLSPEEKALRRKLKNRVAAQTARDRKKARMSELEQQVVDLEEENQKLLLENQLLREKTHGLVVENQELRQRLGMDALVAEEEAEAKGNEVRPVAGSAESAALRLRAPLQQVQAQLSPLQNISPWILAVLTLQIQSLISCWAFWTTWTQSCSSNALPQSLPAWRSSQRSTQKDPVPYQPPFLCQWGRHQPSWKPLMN
# Sequence of Steroid hormone receptor ERR1 (Homo sapiens) (P11474 whole entry, looked up, the tested form may be a part): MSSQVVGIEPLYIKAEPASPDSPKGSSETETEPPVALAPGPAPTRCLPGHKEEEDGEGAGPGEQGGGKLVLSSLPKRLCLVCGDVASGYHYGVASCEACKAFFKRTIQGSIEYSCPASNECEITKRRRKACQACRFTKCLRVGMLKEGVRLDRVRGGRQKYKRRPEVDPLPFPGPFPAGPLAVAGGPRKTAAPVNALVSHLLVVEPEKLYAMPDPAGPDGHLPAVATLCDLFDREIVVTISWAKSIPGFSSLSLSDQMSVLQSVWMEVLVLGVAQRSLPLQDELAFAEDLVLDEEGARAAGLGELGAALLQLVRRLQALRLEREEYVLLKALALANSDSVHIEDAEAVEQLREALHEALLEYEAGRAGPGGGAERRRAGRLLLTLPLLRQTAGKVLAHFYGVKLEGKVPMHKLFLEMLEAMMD
structure (smiles),measurement,setting,value
CC/C(=C(\c1ccccc1)c1ccc(OCCN(C)C)cc1)c1ccccc1,outcome,[1],inactive
same,outcome,[2],inactive
same,outcome,[3],inactive
same,outcome,[4],inactive
same,outcome,[5],inactive
same,AC50,[6],5.24 µM (active) and 3.71 µM (active)
same,outcome,[6],inactive
same,outcome,[7],inactive
same,outcome,[8],inactive
same,outcome,[9],inactive
same,outcome,[10],inactive
same,outcome,[11],inactive
same,outcome,[12],inactive
same,outcome,[13],inactive
same,outcome,[14],inactive
C=CC(=O)OCCCCCC,outcome,[1],inactive
same,AC50,[15],59.6 µM (active)
same,outcome,[4],inactive
same,outcome,[5],inactive
same,outcome,[6],inactive
same,outcome,[7],inactive
same,outcome,[8],inactive
same,outcome,[9],inactive
same,outcome,[10],inactive
same,outcome,[11],inactive
same,outcome,[12],inactive
same,outcome,[13],inactive
same,outcome,[14],inactive
CCCCCCCCCCCCCCCCCC(=O)OCCCCCCCCCCCCCC(C)C,outcome,[1],inactive
same,outcome,[2],inactive
same,outcome,[4],inactive
same,outcome,[5],inactive
same,outcome,[6],inactive
same,outcome,[7],inactive
same,outcome,[8],inactive
same,outcome,[9],inactive
same,outcome,[10],inactive
same,outcome,[11],inactive
same,outcome,[16],inactive
same,outcome,[17],inactive
same,outcome,[12],inactive
same,outcome,[14],inactive
O=C1OC2(c3ccc(O)cc3Oc3cc(O)ccc32)c2ccccc21,outcome,[1],inactive
same,outcome,[3],inactive
same,outcome,[4],inactive
same,outcome,[5],inactive
same,outcome,[6],inactive
same,outcome,[7],inactive
same,outcome,[8],inactive
same,outcome,[10],inactive
same,outcome,[11],inactive
same,AC50,[17],27.7 µM (active)
same,outcome,[12],inactive
CCCCCC1CCC(=O)O1 (centres undefined),outcome,[1],inactive
same,outcome,[15],inactive
same,outcome,[4],inactive
same,outcome,[5],inactive
same,outcome,[6],inactive
same,outcome,[7],inactive
same,outcome,[9],inactive
same,outcome,[10],inactive
same,outcome,[11],inactive
same,outcome,[16],inactive
same,outcome,[12],inactive
same,outcome,[13],inactive
same,outcome,[14],inactive
O=S1(=O)CC=CC1,outcome,[1],inactive
same,outcome,[15],inactive
same,outcome,[3],inactive
same,outcome,[4],inactive
same,outcome,[5],inactive
same,outcome,[6],inactive
same,outcome,[7],inactive
same,outcome,[9],inactive
same,outcome,[16],inactive
same,outcome,[12],inactive
same,outcome,[13],inactive
same,outcome,[14],inactive
CC/C=C\CCCCO,outcome,[1],inactive
same,outcome,[15],inactive
same,outcome,[3],inactive
same,outcome,[4],inactive
same,outcome,[5],inactive
same,outcome,[6],inactive
same,outcome,[7],inactive
same,outcome,[8],inactive
same,outcome,[9],inactive
same,outcome,[10],inactive
same,outcome,[11],inactive
same,outcome,[16],inactive
same,outcome,[17],inactive
same,outcome,[13],inactive
same,outcome,[14],inactive
CCO[Si](CCC#N)(OCC)OCC,outcome,[1],inactive
same,outcome,[15],inactive
same,outcome,[3],inactive
same,outcome,[4],inactive
same,outcome,[5],inactive
same,outcome,[6],inactive
same,outcome,[7],inactive
same,outcome,[8],inactive
same,outcome,[9],inactive
same,outcome,[10],inactive
same,outcome,[11],inactive
same,outcome,[17],inactive
same,outcome,[12],inactive
same,outcome,[14],inactive
CC(C)(CO)CO,outcome,[1],inactive
same,outcome,[15],inactive
same,outcome,[3],inactive
same,outcome,[4],inactive
same,outcome,[5],inactive
same,outcome,[6],inactive
same,outcome,[7],inactive
same,outcome,[8],inactive
same,outcome,[9],inactive
same,outcome,[10],inactive
same,outcome,[11],inactive
same,outcome,[18],inactive
same,outcome,[13],inactive
c1ccc(Sc2ccccc2)cc1,outcome,[1],inactive
same,AC50,[15],62.7 µM (active)
same,outcome,[3],inactive
same,outcome,[4],inactive
same,outcome,[5],inactive
same,outcome,[6],inactive
same,outcome,[7],inactive
same,outcome,[8],inactive
same,outcome,[9],inactive
same,outcome,[16],inactive
same,AC50,[17],38.3 µM (active)
same,outcome,[12],inactive
same,outcome,[13],inactive
same,outcome,[14],inactive

# — PubChem BioAssay (EPA / NIEHS)
